# Experimental data taken from PubChem BioAssay (NCI).
# Compounds without any hit were thinned out: in the full panel of roughly 83,000, 20% have a hit.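 Plates (96-well) were seeded with cells, treated with compound at one concentration, and incubated for 48 hours before percent growth was determined.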 Calls of active or inactive are those of the source.
# Tested on: MCF7 breast
# Assay: NCI-60 one-dose screen, 48 h (100 = growth as untreated, 0 = no growth, -100 = all killed)
# Details: 10 µM unless noted
# Description: Growth inhibition of the MCF7 human tumor cell line is measured as a screen for anti-cancer activity. Cells are grown in 96 well plates and exposed to the test compound for 48 hours. Compounds are tested at a single concentration, which is 10^-5 M for most compounds. The reported endpoint is percent growth (GI% or GIPRCNT), where numbers from 0 - 100% represent growth inhibition, and numbers from -100% - 0 represent cell death. For example, a value of 40 represents 60% growth inhibition. A value of 0 means no net growth occurred over the course of the experiment. A value of -40 indicates 40% of cells at the beginning of the experiment died by the end of the experiment. A value of -100 means all cells are dead at the end of the experiment.
# NCI-60 Human Tumor Cell Lines Screen was performed using the standard one-dose NCI protocol, which is described in more detail at https://dtp.cancer.gov/discovery_development/nci-60/default.htm.
# Compounds with GIPRCNT values below 10 were considered active. Activity score was based on GIPRCNT using the following formula: […]
# Score is 0 for GIPRCNT values of 100 or above, 50 for GIPRCNT values of 0, and 100 for GIPRCNT values of -100.
row,SMILES,growth
1,S=C(c1ccccc1)N1CCN(c2cccc(Cl)c2)CC1,109% (inactive)
2,Clc1nc(Cl)c2ncn(-c3ccccc3)c2n1,54.8% (inactive)
3,CC(c1ccccn1)C(C)(O)C(C)c1ccccn1 (stereo not given),103% (inactive)
4,COc1cc(C(=O)/C=C/c2cccnc2Nc2ccccc2)cc(OC)c1OC,-73% (active)
5,O=C(/C=C/c1cc2ccccc2[nH]c1=O)c1ccc(Cl)cc1,15.2% (inactive)
6,CCCCC1Nc2nc(SC)n(C)c(=O)c2CN(Cc2ccccc2)C1=O (stereo not given),100% (inactive)
7,COc1ccc(C(=O)Nc2nc(-c3ccc(Cl)cc3)cs2)cc1,92.9% (inactive)
8,COc1ccc(Cn2c(NCCCN(C)C)nc(=O)n(Cc3ccc(F)cc3)c2=O)cc1,87.9% (inactive)
9,Cc1cc(O)c2c(c1)C[C@H]1[C@@H]3CC[C@H]4CC(=O)CC[C@]4(C)[C@H]3CC(=O)[C@]21C,95.6% (inactive)
10,O=C(Nc1ccncc1)C(=O)c1cn(S(=O)(=O)c2cccc(F)c2)c2ccccc12,5.06% (active)
11,Nc1ccc2c(c1)/C(=N/O)c1cc([N+](=O)[O-])ccc1-2,81.8% (inactive)
12,ClC1=C(Cl)C(=C2C(Cl)=C(Cl)C(Cl)=C2Cl)C(Cl)=C1Cl,90.3% (inactive)
13,COc1ccc(Cn2cc3c(c2-c2ccccc2)CCc2cncnc2-3)cc1,39.4% (inactive)
14,S=c1[nH]nc2sc3ccccc3n12,98.4% (inactive)
15,O=c1ccn(C2CCCO2)c(=O)[nH]1 (stereo not given),99.4% (inactive)
16,CN1COc2ccc3ccccc3c2C1,91.8% (inactive)
17,O=C1c2nsnc2C(=O)c2c(F)c(F)c(F)c(F)c21,-45.1% (active)
18,OCc1nnn(-c2ccccc2)c1CO,106% (inactive)
19,O=C1CC(=O)N(c2ccccc2)O1,115% (inactive)
20,NCCCc1nnc(CCC(=O)c2nc3ccccc3[nH]2)o1,91.4% (inactive)

row,SMILES,growth
1,Clc1ccc(-n2cnc3c(Cl)ncnc32)cc1Cl,89.8% (inactive)
2,C=C1CC[C@@H]2[C@](C)(COC(C)=O)[C@H](OC(C)=O)CC[C@@]2(C)[C@@H]1CC(Nc1ccc(S(=O)(=O)Nc2cc(C)on2)cc1)C1=CCOC1=O (stereo not given in full),12.3% (inactive)
3,Cc1nn(-c2ccccc2)c2c1oc(=O)c1cc(Cl)ccc12,92.7% (inactive)
4,CC(NC(=O)C(C)Oc1ccc(Cl)cc1Cl)C(=O)O (stereo not given),99.1% (inactive)
5,O=C1/C(=C/c2ccc3cccc(Cl)c3n2)SC(=S)N1CCc1ccc(O)cc1,86.3% (inactive)
6,COC(=O)CCC1=C(CC(=O)OC)C(C)=N/C1=C\c1[nH]c(-c2ccc[nH]2)cc1OC,3.83% (active)
7,Clc1cccc(Cc2cn3cc(-c4ccccc4)nc3s2)c1,21.1% (inactive)
8,CCOC(=O)C(C(C)=O)c1nc2sc3cc(Cl)ccc3n2c(=N)c1C#N (stereo not given),58.8% (inactive)
9,Cn1c(=O)c2c(nc(Br)n2CCC(=O)Nc2ccc(F)cc2)n(C)c1=O,100% (inactive)
10,NC(=Nc1ccccc1)SCCCCSC(N)=Nc1ccccc1,87.5% (inactive)
11,COc1ccc(C2=NN(C(C)=O)C(c3cc(OC)c(OC)c(OC)c3)C2)cc1 (stereo not given),89.8% (inactive)
12,N#CCNc1ccccc1N,88.8% (inactive)
13,Nc1ccc(C2=NN(c3ccccc3)C(c3ccc(Cl)cc3)C2)cc1 (stereo not given),14.5% (inactive)
14,CC1=NN(c2ccccc2Cl)C(=O)/C1=C\c1cn(S(=O)(=O)c2ccc(C)cc2)c2ccccc12,113% (inactive)
15,O=C1N(C2CCCCC2)C(=O)N1C1CCCCC1,42.9% (inactive)
16,Clc1ncn[nH]1,90.3% (inactive)
17,Cc1cc(C(C)(C)C)cc(C)c1CC1=NCCN1,113% (inactive)
18,O=C(/C(=C/c1ccc([N+](=O)[O-])cc1)c1ccccc1)c1ccccc1,26.4% (inactive)
19,COc1ccc2c3c(c(OCCCN(C)C)nc2c1)-c1ccc(Cl)cc1C3=O,-82.3% (active)
20,COc1ccc2nc3cc(Cl)ccc3c(N3CCN(c4ccnc(Nc5ccc(F)cc5)n4)CC3)c2c1,48.8% (inactive)
